Measurements taken from publication PMC11062922 (Nature Chemical Biology, 2023).
Read-outs that look alike come from different tables or passages of the source.

What was measured:
Parameters in all cases: species or system human, MV4-11 + K-562 + COLO205 + SK-N-BE2 + OVCAR-8
CDKL5 = details: read-out: apparent Kd, compound concentrations: 100 nM and 1000 nM (sheet 'Samples'), n = 1
MAPK10 = details: read-out: apparent Kd; compound concentrations: 100 nM and 1000 nM (sheet 'Samples'), CATDS: 0.149195814483779; n = 1
MAPK14 = details: read-out: apparent Kd, compound concentrations: 100 nM and 1000 nM (sheet 'Samples'), n = 1
MAPK9 = details: read-out: apparent Kd, n = 1
MAPKAPK2 = details: read-out: apparent Kd, n = 1
CIT = details: read-out: apparent Kd; compound concentrations:100 nM and 1000 nM (sheet 'Samples'); n = 1
CSNK1A1 = details: read-out: apparent Kd; compound concentrations:100 nM and 1000 nM (sheet 'Samples'); n = 1
CSNK1D = details: read-out: apparent Kd; compound concentrations:100 nM and 1000 nM (sheet 'Samples'); n = 1
CSNK1E = details: read-out: apparent Kd; compound concentrations:100 nM and 1000 nM (sheet 'Samples'); n = 1
PIK3CD = details: read-out: apparent Kd, n = 1
PKN3 = details: read-out: apparent Kd; compound concentrations:100 nM and 1000 nM (sheet 'Samples'); n = 1
PRKX = details: read-out: apparent Kd; compound concentrations:100 nM and 1000 nM (sheet 'Samples'); n = 1
PSMC3 = details: read-out: apparent Kd; compound concentrations:100 nM and 1000 nM (sheet 'Samples'); n = 1
RIPK2 = details: read-out: apparent Kd; compound concentrations:100 nM and 1000 nM (sheet 'Samples'); n = 1
SIK3 = details: read-out: apparent Kd; compound concentrations:100 nM and 1000 nM (sheet 'Samples'); n = 1
TGFBR2 = details: read-out: apparent Kd; compound concentrations:100 nM and 1000 nM (sheet 'Samples'); n = 1
CDK6 = details: read-out: apparent Kd; compound concentrations: 100 nM and 1000 nM (sheet 'Samples'), CATDS: 9.94086879029107E-2; n = 1
ERCC2 = details: read-out: apparent Kd, n = 1
ILK = details: read-out: apparent Kd; compound concentrations: 100 nM and 1000 nM (sheet 'Samples'), CATDS: 9.2277554070836695E-2; n = 1
IRAK1 = details: read-out: apparent Kd; compound concentrations: 100 nM and 1000 nM (sheet 'Samples'), CATDS: 0.100374426884943; n = 1
MAPK11 = details: read-out: apparent Kd; compound concentrations: 100 nM and 1000 nM (sheet 'Samples'), CATDS: 0.114875582953057; n = 1
NQO1 = details: read-out: apparent Kd; compound concentrations: 100 nM and 1000 nM (sheet 'Samples'), CATDS: 0.102757075513336; n = 1
PRKCQ = details: read-out: apparent Kd, n = 1
RIOK2 = details: read-out: apparent Kd; compound concentrations: 100 nM and 1000 nM (sheet 'Samples'), CATDS: 7.9590231457497898E-2; n = 1
ERBB3 = details: read-out: apparent Kd; compound concentrations: 100 nM and 1000 nM (sheet 'Samples'), CATDS: 0.345701208148325; n = 1
MYLK3 = details: read-out: apparent Kd; compound concentrations: 100 nM and 1000 nM (sheet 'Samples'), CATDS: 0.366305815038865; n = 1
CDK7 = details: read-out: apparent Kd; compound concentrations:100 nM and 1000 nM (sheet 'Samples'); n = 1
GSK3A = details: read-out: apparent Kd; compound concentrations:100 nM and 1000 nM (sheet 'Samples'); n = 1
GSK3B = details: read-out: apparent Kd; compound concentrations:100 nM and 1000 nM (sheet 'Samples'); n = 1
PAK6 = details: read-out: apparent Kd; compound concentrations:100 nM and 1000 nM (sheet 'Samples'); n = 1
PKN1 = details: read-out: apparent Kd; compound concentrations:100 nM and 1000 nM (sheet 'Samples'); n = 1
PRKCA = details: read-out: apparent Kd; compound concentrations: 100 nM and 1000 nM (sheet 'Samples'), CATDS: 0.33942301458254898; n = 1
PRKCB = details: read-out: apparent Kd; compound concentrations:100 nM and 1000 nM (sheet 'Samples'); n = 1
PRKCD = details: read-out: apparent Kd; compound concentrations:100 nM and 1000 nM (sheet 'Samples'); n = 1
RPS6KA6 = details: read-out: apparent Kd; compound concentrations:100 nM and 1000 nM (sheet 'Samples'); n = 1
[1] = compound concentrations:100 nM and 1000 nM (sheet 'Samples')

`Cl.Cn1c(=O)c(Oc2ccc(F)cc2F)cc2cnc(N[C@H]3CCOC3)nc21` [RO3311017-001] was tested, and the potency estimated from few doses (CDKL5; CATDS: 0.14258501509608601) was 1540 nM, the potency estimated from few doses (MAPK10) was 1260 nM and the potency estimated from few doses (MAPK14; CATDS: 0.62465881952288804) was 19.2 nM. It also gave a potency estimated from few doses (MAPK9; compound concentrations: 100 nM and 1000 nM (sheet 'Samples'), CATDS: 0.14319279027503101) of 1510 nM and a potency estimated from few doses (MAPKAPK2; compound concentrations: 100 nM and 1000 nM (sheet 'Samples'), CATDS: 0.37042886154437599) of 54.5 nM.

Compound `Fc1ccc(-c2nc[nH]c2-c2ccncc2)cc1` [SB-217360] has a potency estimated from few doses (CIT) of 926 nM, a potency estimated from few doses (CSNK1A1) of 98 nM and a potency estimated from few doses (CSNK1D) of 40.5 nM. The potency estimated from few doses (CSNK1E) was 623 nM, the potency estimated from few doses (MAPK14; CATDS: 6.0932890746218903E-2) was 445 nM and the potency estimated from few doses (MAPK9; [1]) was 526 nM. It also gave a potency estimated from few doses (MAPKAPK2; [1]) of 83.8 nM, a potency estimated from few doses (PIK3CD; [1]) of 114 nM and a potency estimated from few doses (PKN3) of 212 nM. It also gave a potency estimated from few doses (PRKX) of 77.5 nM, a potency estimated from few doses (PSMC3) of 1190 nM and a potency estimated from few doses (RIPK2) of 99.5 nM. The potency estimated from few doses (SIK3) was 1440 nM and the potency estimated from few doses (TGFBR2) was 1140 nM.

`Cl.Nc1c(C(=O)c2cccc(-c3cccnc3)c2)cnn1-c1ccc(F)cc1` [RO1162529-002] gave a potency estimated from few doses (CDK6) of 1190 nM, a potency estimated from few doses (ERCC2; compound concentrations: 100 nM and 1000 nM (sheet 'Samples'), CATDS: 8.00195217918135E-2) of 2030 nM and a potency estimated from few doses (ILK) of 1410 nM. For the same compound, the potency estimated from few doses (IRAK1) was 1160 nM, the potency estimated from few doses (MAPK11) was 877 nM and the potency estimated from few doses (MAPK14; CATDS: 9.0546615649564399E-2) was 1470 nM. It also gave a potency estimated from few doses (NQO1) of 1100 nM, a potency estimated from few doses (PIK3CD; compound concentrations: 100 nM and 1000 nM (sheet 'Samples'), CATDS: 0.395344018245397) of 126 nM and a potency estimated from few doses (PRKCQ; compound concentrations: 100 nM and 1000 nM (sheet 'Samples'), CATDS: 8.2854130075837501E-2) of 1850 nM. The potency estimated from few doses (RIOK2) was 2060 nM.

Compound `COc1cccc(-n2ncc3c(N/N=C/c4ccc(F)cc4)ncnc32)c1` [GW817396X] has a potency estimated from few doses (CDKL5; CATDS: 0.29608844643475601) of 2110 nM, a potency estimated from few doses (ERBB3) of 1520 nM and a potency estimated from few doses (MYLK3) of 1360 nM.

For `CN(C)C[C@H]1CCn2c(c(C3=C(c4cn(C)c5ccccc45)C(=O)NC3=O)c3ccccc32)C1` [RO0320432-000], the potency estimated from few doses (CDK7) was 1010 nM, the potency estimated from few doses (ERCC2; [1]) was 821 nM and the potency estimated from few doses (GSK3A) was 530 nM. It also gave a potency estimated from few doses (GSK3B) of 299 nM, a potency estimated from few doses (PAK6) of 1540 nM and a potency estimated from few doses (PKN1) of 1400 nM. For the same compound, the potency estimated from few doses (PRKCA) was 18.6 nM, the potency estimated from few doses (PRKCB) was 66.4 nM and the potency estimated from few doses (PRKCD) was 27.1 nM. The potency estimated from few doses (PRKCQ; [1]) was 122 nM and the potency estimated from few doses (RPS6KA6) was 311 nM.
